The source of these data is PubChem BioAssay AID1942 (Johns Hopkins Ion Channel Center, 2009).

Among all 2,400 compounds or so, about 580 (24%) were called active. The list is a sample of the results. Values without a mark were called inactive.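 How the source made its calls: active means activity change at or above the mean plus 3 SD of buffer wells without dofetilide, per plate; inactive means the rest.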

The target in the test is Potassium voltage-gated channel subfamily KQT member 2 (Rattus norvegicus) (UniProt O88943). The test can be described thus: rat KCNQ2 channel activation by compounds alone, confirmation, counter-screen for hERG block protector project, cell-based, CHO, FluxOR thallium flux (AID 1942).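 Further: normalized value minus buffer-control mean plus three SD of buffer wells.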 The following applies: CHO-KCNQ2 cells, FluxOR thallium flux fluorescence; at 10 µM; stronger effect = higher value.
Sequence of Potassium voltage-gated channel subfamily KQT member 2 (Rattus norvegicus) (O88943 whole entry, looked up): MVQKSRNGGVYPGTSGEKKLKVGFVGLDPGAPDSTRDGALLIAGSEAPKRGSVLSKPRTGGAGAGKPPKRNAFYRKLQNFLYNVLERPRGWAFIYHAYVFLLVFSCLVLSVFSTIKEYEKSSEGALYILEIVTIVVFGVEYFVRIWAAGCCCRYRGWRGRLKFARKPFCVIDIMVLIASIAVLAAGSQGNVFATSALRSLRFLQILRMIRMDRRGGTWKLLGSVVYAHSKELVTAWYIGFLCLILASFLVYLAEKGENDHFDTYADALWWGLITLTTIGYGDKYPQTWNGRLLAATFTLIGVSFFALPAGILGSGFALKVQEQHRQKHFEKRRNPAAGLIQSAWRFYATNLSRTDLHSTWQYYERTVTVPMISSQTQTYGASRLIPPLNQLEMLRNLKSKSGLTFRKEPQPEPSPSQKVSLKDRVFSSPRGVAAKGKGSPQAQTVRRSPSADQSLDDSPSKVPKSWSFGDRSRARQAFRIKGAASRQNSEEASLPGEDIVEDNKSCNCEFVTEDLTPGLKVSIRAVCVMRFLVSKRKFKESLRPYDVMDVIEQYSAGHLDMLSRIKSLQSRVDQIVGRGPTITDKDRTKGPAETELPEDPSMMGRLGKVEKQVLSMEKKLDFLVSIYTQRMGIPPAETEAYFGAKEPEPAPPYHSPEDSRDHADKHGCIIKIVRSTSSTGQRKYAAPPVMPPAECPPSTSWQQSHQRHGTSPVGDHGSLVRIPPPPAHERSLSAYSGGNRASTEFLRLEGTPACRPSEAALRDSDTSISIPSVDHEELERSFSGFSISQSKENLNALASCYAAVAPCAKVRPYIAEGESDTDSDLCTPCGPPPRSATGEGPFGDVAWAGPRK
Turning to `COC(=O)c1ccc(/C=C/c2ccc3cccc(OC)c3n2)cc1`, the activity change, less the hit threshold was -22.1%.

`COc1ccc(CNC(=O)C2CCCN2)cc1OC` (stereo not drawn): the activity change, less the hit threshold was -26.1%.

Turning to `O=C1CC(c2ccccc2)c2cccc(F)c21` (stereo not drawn), the activity change, less the hit threshold is -11.3%.

For the compound `Cc1cc(F)ccc1NC(=O)C1CCN(C(=O)Nc2ccccc2)CC1`, the activity change, less the hit threshold is -20.3%.

Take `Oc1c(N=NC(=S)Nc2ccccc2F)c2ccccc2n1Cc1ccc(Cl)cc1`: the activity change, less the hit threshold was -13.5%. In the case of `O=C(NCc1ccc(Cl)cc1)C1CCN(S(=O)(=O)c2cccc3nonc23)CC1`, the activity change, less the hit threshold is -10%.

For `COc1cccc(N2CCN(CC(=O)NC(=O)NCc3ccco3)CC2)c1`, the activity change, less the hit threshold was -11.4%. Take `O=C(N=Nc1c(O)[nH]c2ccc([N+](=O)[O-])cc12)c1cc(-c2ccccc2Cl)nc2ccccc12`: the activity change, less the hit threshold is -10.8%. `O=C(NCc1cccc(Cl)c1)c1ccncc1`: the activity change, less the hit threshold was -23.6%. In the case of `O=c1[nH]c(=O)n(CCc2ccc(F)cc2)c(O)c1C=NCc1ccc2c(c1)OCO2`, the activity change, less the hit threshold is -22.5%.

Regarding `O=C(NC(=S)Nc1ccc(N2CCCCC2)cc1)c1ccco1`, the activity change, less the hit threshold is 45.9% (active).

In the case of `COc1ccc(-c2cc(C(F)(F)F)nc(N3CCCCC3)n2)cc1OC`, the activity change, less the hit threshold is -16.3%. The result for `COc1cc(Cl)cc(C(c2c(C(=O)O)[nH]c3ccccc23)c2c(C(=O)O)[nH]c3ccccc23)c1O` reads -20.1%; that for `S=c1[nH]cnc2scc(-c3ccc(Br)cc3)c12`, 4.9% (active). As to `CCC1(c2ccccc2)NC(=S)N(c2ccc(C)cc2)N1` (stereo not drawn), the activity change, less the hit threshold is 102% (active). Take `COC(=O)c1ccc(Oc2ccc(S(=O)(=O)N3CCCCC3)cc2N)cc1`: the activity change, less the hit threshold is -21%.

`O=C(CNC(=O)c1ccccc1)NCc1ccc(Cl)cc1`: the activity change, less the hit threshold is -10.7%. For `O=C(NC(=S)Nc1nc(-c2ccccc2)cs1)c1ccco1`, the activity change, less the hit threshold was -0.7%.

With `Cc1cc(C)cc(NC(=O)CSc2nnc(CN3CCOCC3)n2C)c1`, the activity change, less the hit threshold was 27.2% (active). The result for `COc1cc2c(cc1OC)CN(C(=O)c1sccc1C)CC2` reads -20.7%; that for `Cc1ccc(Cl)cc1NC(=O)COC(=O)c1ccccc1O`, -21.1%. Take `O=C(O)c1cc(N/N=C/c2ccc(-c3ccccc3)cc2)ccc1Cl`: the activity change, less the hit threshold was -22.4%. The result for `O=C(NC(=S)Nc1ccccc1N1CCCCC1)c1cccs1` reads -23.1%; that for `CCOC(=O)c1cccc(C(=O)Nc2nc3ccc(OC)cc3s2)n1`, -15.8%; that for `O=C(N1CCOCC1)N1CCC(c2nc(-c3ccc(S(=O)(=O)N4CCOCC4)cc3)no2)CC1`, -23.6%. Consider `O=C(NNC(=S)Nc1ccccc1)c1cccc(S(=O)(=O)N2CCOCC2)c1`, for which the activity change, less the hit threshold was -7.9%. The result for `CCc1ccc2c(c1)c(N=NC1=NC(=O)CS1)c(O)n2CC` reads 26.5% (active); that for `O=C(Cc1ccc(Cl)cc1)Nc1cccc(-c2nnc(-c3ccco3)o2)c1`, -13.4%. For `Cn1c2ccccc2c(=O)c2c(=O)n(Cc3ccco3)c(-c3ccc(Cl)cc3Cl)nc21`, the activity change, less the hit threshold is -29.7%.

As for `CC1CCN(C(=S)NC(=O)c2cccc([N+](=O)[O-])c2)CC1`, the activity change, less the hit threshold was 5.8% (active).

As for `CCCOc1ccc(-c2c(=O)n(O)c3ccccc3[n+]2[O-])cc1`, the activity change, less the hit threshold is 71.1% (active). Turning to `CN(C(=O)c1cnccn1)c1nnc(-c2cnccn2)s1`, the activity change, less the hit threshold was -25.3%. In the case of `Cc1ccc(-c2csc3nc[nH]c(=S)c23)cc1`, the activity change, less the hit threshold is 41% (active).

`COC(=O)Oc1ccc(/C=C/C(=O)OC(C)C)cc1OC(=O)OC`: the activity change, less the hit threshold was 3% (active). As for `CC(C)Oc1cccc(C(=O)N2CCCC2)c1`, the activity change, less the hit threshold was -14%.

Take `N#C/C(=C\c1ccc(-c2ccccc2Cl)o1)C(=O)Nc1nc2ccccc2s1`: the activity change, less the hit threshold is -10.9%.

As for `Cc1csc2ncc(C(=O)N3c4ccccc4CC3C)c(=O)n12` (stereo not drawn), the activity change, less the hit threshold is -9.8%.

For the compound `O=C1NCCN1Cc1ccccc1F`, the activity change, less the hit threshold was -11.9%. Take `O=C(NC1CCCC1)c1ccc(Br)o1`: the activity change, less the hit threshold was -20.5%. As for `Cn1cc([N+](=O)[O-])c(C(=O)NCc2cc3cc(Cl)ccc3[nH]2)n1`, the activity change, less the hit threshold was -13.6%.

For the compound `COc1cc(NC(=O)CCCOc2ccc(Cl)cc2Cl)c(C(=O)O)cc1OC`, the activity change, less the hit threshold was -18.7%. Regarding `Cc1ccc(Oc2ccc(OCC(=O)NC(CC(C)C)C(=O)O)cc2)cc1` (stereo not drawn), the activity change, less the hit threshold is -14.9%.

`CCCc1nnc(NC(=O)CN2CCOCC2)s1`: the activity change, less the hit threshold was -18.7%. For the compound `CCCn1c(=S)[nH]c2sc3c(c2c1=O)CCCC3`, the activity change, less the hit threshold was 72% (active).

Consider `O=C(NCc1cccnc1)Nc1ccc2c(c1)OCO2`, for which the activity change, less the hit threshold is -26%. The result for `COC(=O)c1ccccc1NC(=O)C1CCCN(S(C)(=O)=O)C1` (stereo not drawn) reads -18.8%; that for `CNC(=O)CSc1nnc(-c2ccco2)n1-c1ccccc1`, -16.7%; that for `Cc1ccc(-n2nc3ccc(N)cc3n2)c(C)c1`, -29.1%.

Turning to `CCCN1C(=O)/C(=C/c2ccc(C)s2)NC1=S`, the activity change, less the hit threshold was 80.4% (active).

With `CCOC(=O)Cc1csc(NC(=S)NC(=O)C(C)(C)C)n1`, the activity change, less the hit threshold is -1.3%. With `S=c1[nH]c(-c2ccc(Cl)cc2)cs1`, the activity change, less the hit threshold was 119% (active). With `CCOc1cc(-n2ncc(C#N)c2N)nc(SC)n1`, the activity change, less the hit threshold was -21.7%. As to `CCC(=O)c1cc2c(C)cc(=O)oc2c(C)c1O`, the activity change, less the hit threshold was -12.6%.

For the compound `S=c1[nH]nc(-c2n[nH]c3c2CCC3)n1/N=C/C=C/c1ccccc1`, the activity change, less the hit threshold is -26.2%. Regarding `O=C(COc1ccc(Cl)cc1Cl)Nc1cccnc1`, the activity change, less the hit threshold was -20.4%. `Cc1cc(-c2csc3nc[nH]c(=S)c23)cc(C)c1C`: the activity change, less the hit threshold is 33.7% (active). Consider `O=c1ccc(N=Nc2ccccc2)ccc1O`, for which the activity change, less the hit threshold was 87.6% (active). In the case of `O=C(CSc1nc2ccccc2o1)NCc1n[nH]c(=O)c2ccccc12`, the activity change, less the hit threshold was -12.3%. On to `Cc1cccc(OCC(=O)NC(=S)N2CCCc3ccccc32)c1`, for which the activity change, less the hit threshold is -23.9%. The result for `Cn1c(=O)c(-c2cc(=O)[nH][nH]2)c(O)c2ccccc21` reads -13.7%; that for `CC(C)CCn1c(SCC(=O)NC2CC2)nc2cc(Cl)ccc2c1=O`, -8.5%; that for `O=C(CN1C(=O)CSCC1=O)Nc1ccc2c(c1)OCO2`, -7.1%. For the compound `O=C(c1cccc2c1-c1ccccc1C2)N1CCCCC1`, the activity change, less the hit threshold is -20.1%. `O=C(COC(=O)c1cccs1)NCCN1C(=O)CSC1=O`: the activity change, less the hit threshold was -22%. Consider `Cc1cccc(NC(=S)c2nc3ccccc3s2)c1`, for which the activity change, less the hit threshold was -23.6%. Turning to `O=c1c(O)c(-c2ccc3c(c2)OCO3)oc2ccccc12`, the activity change, less the hit threshold was 12% (active).

Consider `CCOC(=O)C1=C(Cn2cnc3ccccc32)NC(=O)NC1c1cc(C)ccc1C` (stereo not drawn), for which the activity change, less the hit threshold is -19.4%. As for `CSc1ccc(CNc2nc3ccccc3n3cnnc23)cc1`, the activity change, less the hit threshold is -28.3%. Take `CCCCc1c(O)nc(SCC(=O)N2CCOCC2)[nH]c1=O`: the activity change, less the hit threshold is -9.9%.

`NC(=O)Cn1nnc(-c2ccc(CN3CCCCC3)cc2)n1`: the activity change, less the hit threshold is -14.8%. For `COc1ccc(OC)c(NC(=O)C(=S)NC2CCCCC2)c1`, the activity change, less the hit threshold was -21.2%. Consider `CC(O)C(NS(=O)(=O)c1ccc(Cl)cc1)C(=O)OCc1cc([N+](=O)[O-])cc2c1OCOC2` (stereo not drawn), for which the activity change, less the hit threshold was -18.1%. With `COc1ccc(C(=O)NNC(=O)CSc2nnc(COc3ccccc3)n2C)cc1`, the activity change, less the hit threshold is -15.5%. `Cc1nc(Oc2ccc(Cl)cc2)c2oc3ccccc3c2n1`: the activity change, less the hit threshold was -15.6%. For the compound `COc1cccc(C(=O)CC(=O)C(=O)Nc2ccc(C)cc2Cl)c1`, the activity change, less the hit threshold was 10.8% (active). Consider `O=C(Nc1nnc(-c2ccc3c(c2)CCCC3)o1)c1ccc(Cl)cc1Cl`, for which the activity change, less the hit threshold is 30.2% (active). The result for `O=C(NC(=S)Nc1nc2ccccc2s1)c1cccs1` reads 7.1% (active). As for `Cc1cccc(/N=C/c2sc3ccccc3c2O)n1`, the activity change, less the hit threshold is -11.6%. The result for `N=C1SCC(=O)N1c1ncc(Cc2ccccc2Cl)s1` reads -20.8%. For the compound `CC(NC(=O)CCCn1cc([N+](=O)[O-])cn1)c1ccccc1` (stereo not drawn), the activity change, less the hit threshold was -27%. For `Cc1cc(C)cc(-n2ncc3c2CCCC3NC(=O)c2csnn2)c1` (stereo not drawn), the activity change, less the hit threshold is -28.6%.

Turning to `COc1cc(NS(=O)(=O)c2ccc(NC(=S)Nc3ccccc3)cc2)nc(OC)n1`, the activity change, less the hit threshold was -20.8%. The result for `Cc1cccc(NC(=S)N/N=C2/CCCCc3ccccc32)c1` reads -20.4%; that for `COc1ccc2nc(N3CCCCC3)c(/C=C3\SC(=S)NC3=O)cc2c1`, -17.9%; that for `COc1cccc2cc(-c3nc4ccccc4[nH]3)c(=O)oc12`, -23.9%. The result for `Oc1c(Br)cc(Cl)cc1C=Nc1ccccc1Br` reads 28.2% (active); that for `COc1ccc(NC(=O)C(=O)NNC(=O)COc2ccc(Cl)cc2)c(OC)c1`, 15.6% (active); that for `CC(NC(=O)COC(=O)C1CCC1)c1ccccc1` (stereo not drawn), -21.4%. As for `O=C(c1cccs1)N1CCN=C1SCc1ccccc1`, the activity change, less the hit threshold was -22.6%. Regarding `CCN1C(=O)C2(/C(=C(\O)c3ccc4c(c3)OCCO4)C(=O)C(=O)N2CCCOC)c2ccccc21` (stereo not drawn), the activity change, less the hit threshold is -12.7%. Regarding `Cc1nn(Cc2ccccc2)c2c1C(c1cccnc1)C(C#N)=C(N)O2` (stereo not drawn), the activity change, less the hit threshold was -10.8%. As to `O=C(c1ccc(CS(=O)c2cccc(Cl)c2)o1)N1CCCCCC1` (stereo not drawn), the activity change, less the hit threshold is -25.8%. Turning to `CCC1(c2ccc(Cl)cc2)NC(=S)N(c2ccc(C)c(C)c2)N1` (stereo not drawn), the activity change, less the hit threshold was 101% (active). With `COCCn1c(SCC(=O)Nc2cc(C)cc(C)c2)nc2ccccc2c1=O`, the activity change, less the hit threshold was -17.4%. The result for `O=C(O)c1ccc(N=NNc2cccc([N+](=O)[O-])c2)cc1` reads 2.2% (active); that for `O=C(Nc1cccc2[nH]ncc12)c1ccc(F)cc1`, -24.7%; that for `O=C1c2ccccc2NC(c2ccc(Br)s2)N1O` (stereo not drawn), 70.9% (active).

In the case of `COc1cccc([C@@H]2Oc3ccc(OC)cc3C(=O)[C@H]2OC(=O)NCc2ccc3c(c2)OCO3)c1`, the activity change, less the hit threshold is -12.3%.
